# Laboratory results published in PubChem BioAssay AID488890 (Southern Research Specialized Biocontainment Screening …, 2010).
# The campaign covered roughly 320,000 compounds. About 1,300 (0.41%) were called active. Inconclusive results (about 3%) are left out. No rule for the calls is given here. Only a sample is shown. Entries with a potency or affinity are not part of this list.
# Assay: growth inhibition of non-replicating M. tuberculosis (AID 488890);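 also: plate controls were DMSO cells for no effect and high antibiotic wells for full effect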
# Details: Mycobacterium tuberculosis non-replicating, at 25 µM, stronger effect = higher value
row,Structure (SMILES),inhibition
1,COCCN(C(=O)CSc1nc2ccccc2o1)c1c(N)n(Cc2ccccc2)c(=O)[nH]c1=O,10.9%
2,Cc1ccc(NC(=O)CCCCCCCCCCC2COCCO2)c(C)c1 (centres undefined),-9.85%
3,CN(C(=O)COC(=O)c1ccc(Br)c(S(=O)(=O)N2CCOCC2)c1)C1CCCCC1,11.1%
4,Cc1cc(-c2nnco2)c(C)n1-c1ccccc1,11.1%
5,O=C1NC2(CCCCCC2)C(=O)N1Cc1ccc([N+](=O)[O-])cc1,-2%
6,O=C1C(=O)N(CCN2CCOCC2)C(c2ccccc2F)/C1=C(\O)c1ccc(S(=O)(=O)N2CCOCC2)cc1 (centres undefined),2.92%
7,O=C(COc1ccccc1)N/N=C/c1sc(=O)n(Cc2cccc(C(=O)O)c2)c1Cl,-0.36%
8,CC[C@H](C)C(C(=O)N1CCN(C(=O)OC(C)(C)C)CC1)n1cc(C(CC(C)C)NC(=O)OC(C)(C)C)nn1 (some centres undefined),10.5%
9,CCOC(=O)c1ccc(CNC(=O)Cn2nnc(-c3cccc(C)c3)n2)o1,4.91%
10,Cc1ccccc1NC(=O)COC(=O)CCSc1ccccc1,61.5%
11,CCOc1ccc(C(=O)n2cc(C(=O)OC)c3ccccc32)cc1,24.8%
12,O=C1CCc2cc(S(=O)(=O)NCc3ccc(F)cc3)cc3c2N1CCC3,22.8%
13,COc1ccc(CNC(=O)CSc2ncn[nH]2)cc1OC,-3.59%
14,COC(=O)c1ccc(NC(=O)CN2CCN(S(=O)(=O)c3cc(Cl)ccc3OC)CC2)cc1,54.1%
15,COC(=O)c1c(NC(=O)c2ccco2)sc2c1CCN(C(C)C)C2,2.92%
16,CN1CCc2c(sc(NC(=O)c3ccc(C(=O)c4ccccc4)cc3)c2C(N)=O)C1,-13.4%
17,COC(=O)c1sc(NC(=O)c2c(OC)cccc2OC)c(C#N)c1C,-6.6%
18,COC(=O)c1c(NC(=O)Cc2ccccc2)sc2c1CCN(C(C)C)C2,-13.3%
19,COC(=O)c1sc(NC(=O)c2ccco2)c(C#N)c1C,16.9%
20,CN1CCc2c(sc(NC(=O)c3ccco3)c2C(N)=O)C1,0.26%
21,COc1ccc(/C(C)=N/OCC(=O)N=Nc2c(O)[nH]c3ccccc23)cc1,-24.1%
22,CCC(C)NC(=O)/C=C/c1cccs1 (centres undefined),59.1%
23,COc1ccc(CNC(=O)N2CCN(c3ccccc3OC)CC2)cc1,1.13%
24,O=C(CCc1nc2ccccc2c(=O)[nH]1)Nc1nnc(SCc2ccc(F)cc2)s1,-4.81%
25,O=C(Cc1ccccc1)c1ccccc1C(=O)N1CCCCC1,9.16%
26,O=C(Nc1ccc(Cl)cc1)Nc1nnc(-c2ccncc2)s1,16.2%
27,O=C(Nc1ccc(Cl)c(Cl)c1)Nc1nnc(-c2ccncc2)s1,68.9%
28,CC1CCCC(NC(=O)COC(=O)c2ccc(Cl)nc2)C1C (centres undefined),-6.83%
29,C=CCn1c(C)csc1=Nc1ccccc1C,10.7%
